Only a selection was taken, and the strongest signals are over-represented in it overall.
Key:
Assay in all cases: glycan array binding signal (z-score within array); higher = stronger binding
[1] = system: Fuc(a1-2)[GalNAc(a1-3)]Gal(b1-4)GlcNAc; settings: glycan notation: IUPAC condensed, linker removed
How it was run: (§1)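 The Consortium for Functional Glycomics database supplied 3228 glycan arrays, of which those lacking an available protein sequence were dropped. The binding signal, a within-array Z-score, was averaged across arrays of the same protein sequence and across linkers. Negative scores can be read as non-binding.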

[2] = system: Fuc(a1-3)[Gal(b1-4)]GlcNAc(b1-2)Man; settings: glycan notation: IUPAC condensed, linker removed; mutation: R125K
How it was run: as §1

[3] = system: Fuc(a1-2)[GalNAc(a1-3)]Gal(b1-4)Glc; settings: glycan notation: IUPAC condensed, linker removed
How it was run: as §1

[4] = system: Fuc(a1-2)[GalNAc(a1-3)]Gal(b1-4)[Fuc(a1-3)]GlcNAc(b1-3)GalNAc; settings: glycan notation: IUPAC condensed, linker removed
How it was run: as §1

[5] = system: Fuc(a1-2)[GalNAc(a1-3)]Gal(b1-4)[Fuc(a1-3)]GlcNAc; settings: glycan notation: IUPAC condensed, linker removed
How it was run: as §1

[6] = system: Fuc(a1-3)[Gal(b1-4)]GlcNAc(b1-2)Man(a1-6)[Gal(b1-4)GlcNAc(b1-2)Man(a1-3)]Man(b1-4)GlcNAc(b1-4)GlcNAc; settings: glycan notation: IUPAC condensed, linker removed
How it was run: as §1

[7] = system: Fuc(a1-2)[GalNAc(b1-3)]Gal; settings: glycan notation: IUPAC condensed, linker removed
How it was run: as §1

[8] = system: Fuc(a1-2)[GalNAc(a1-3)]Gal; settings: glycan notation: IUPAC condensed, linker removed
How it was run: as §1

[9] = system: Fuc(a1-2)[GalNAc(a1-4)]Gal(b1-4)GlcNAc; settings: glycan notation: IUPAC condensed, linker removed
How it was run: as §1

[10] = system: Fuc(a1-3)[Gal(b1-4)]Glc6S; settings: glycan notation: IUPAC condensed, linker removed
How it was run: as §1

Chain of PILRb (Mus musculus), Q2YSF2 (Q2YSF2 entry or part of it): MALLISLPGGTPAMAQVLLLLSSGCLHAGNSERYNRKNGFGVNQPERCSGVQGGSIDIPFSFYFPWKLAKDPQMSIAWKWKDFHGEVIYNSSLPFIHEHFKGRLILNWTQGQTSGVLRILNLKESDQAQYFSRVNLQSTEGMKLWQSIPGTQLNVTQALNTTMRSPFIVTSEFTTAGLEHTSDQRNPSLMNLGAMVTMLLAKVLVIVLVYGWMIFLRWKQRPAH
Chain of 6RG (Lolium perenne) (chain, as listed by the source): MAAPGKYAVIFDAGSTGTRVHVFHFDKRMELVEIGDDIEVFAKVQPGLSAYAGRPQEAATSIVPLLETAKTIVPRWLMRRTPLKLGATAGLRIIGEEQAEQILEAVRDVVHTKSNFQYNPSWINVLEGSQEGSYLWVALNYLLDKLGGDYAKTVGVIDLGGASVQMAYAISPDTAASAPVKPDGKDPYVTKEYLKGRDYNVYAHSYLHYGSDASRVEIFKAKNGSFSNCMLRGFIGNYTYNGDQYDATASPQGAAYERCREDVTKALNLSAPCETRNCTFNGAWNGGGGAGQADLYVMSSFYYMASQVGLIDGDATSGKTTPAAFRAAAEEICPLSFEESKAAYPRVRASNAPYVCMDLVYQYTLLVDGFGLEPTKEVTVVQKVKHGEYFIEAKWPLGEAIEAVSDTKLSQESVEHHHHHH
Chain of CHI3L1 (Homo sapiens), P36222 (P36222 whole entry): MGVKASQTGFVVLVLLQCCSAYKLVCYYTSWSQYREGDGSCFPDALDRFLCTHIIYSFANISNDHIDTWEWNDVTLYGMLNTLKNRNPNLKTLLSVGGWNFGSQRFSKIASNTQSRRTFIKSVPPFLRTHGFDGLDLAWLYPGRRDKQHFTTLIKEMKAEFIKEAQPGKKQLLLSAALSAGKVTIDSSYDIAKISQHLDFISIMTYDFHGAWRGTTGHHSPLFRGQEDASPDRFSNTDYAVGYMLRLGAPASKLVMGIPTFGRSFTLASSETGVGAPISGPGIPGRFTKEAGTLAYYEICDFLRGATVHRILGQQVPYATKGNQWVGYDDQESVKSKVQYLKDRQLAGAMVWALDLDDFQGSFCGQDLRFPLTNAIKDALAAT
Chain of Aggrecan (Rattus norvegicus), NP_071526 (chain, as listed by the source): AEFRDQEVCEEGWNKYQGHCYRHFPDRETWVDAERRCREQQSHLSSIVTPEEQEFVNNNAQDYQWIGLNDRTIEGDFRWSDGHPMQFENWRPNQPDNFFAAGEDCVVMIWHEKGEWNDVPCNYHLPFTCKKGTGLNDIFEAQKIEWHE
Chain of Neurocan (Homo sapiens), O14594 (O14594 other isoform, or with tags, fused parts or gaps): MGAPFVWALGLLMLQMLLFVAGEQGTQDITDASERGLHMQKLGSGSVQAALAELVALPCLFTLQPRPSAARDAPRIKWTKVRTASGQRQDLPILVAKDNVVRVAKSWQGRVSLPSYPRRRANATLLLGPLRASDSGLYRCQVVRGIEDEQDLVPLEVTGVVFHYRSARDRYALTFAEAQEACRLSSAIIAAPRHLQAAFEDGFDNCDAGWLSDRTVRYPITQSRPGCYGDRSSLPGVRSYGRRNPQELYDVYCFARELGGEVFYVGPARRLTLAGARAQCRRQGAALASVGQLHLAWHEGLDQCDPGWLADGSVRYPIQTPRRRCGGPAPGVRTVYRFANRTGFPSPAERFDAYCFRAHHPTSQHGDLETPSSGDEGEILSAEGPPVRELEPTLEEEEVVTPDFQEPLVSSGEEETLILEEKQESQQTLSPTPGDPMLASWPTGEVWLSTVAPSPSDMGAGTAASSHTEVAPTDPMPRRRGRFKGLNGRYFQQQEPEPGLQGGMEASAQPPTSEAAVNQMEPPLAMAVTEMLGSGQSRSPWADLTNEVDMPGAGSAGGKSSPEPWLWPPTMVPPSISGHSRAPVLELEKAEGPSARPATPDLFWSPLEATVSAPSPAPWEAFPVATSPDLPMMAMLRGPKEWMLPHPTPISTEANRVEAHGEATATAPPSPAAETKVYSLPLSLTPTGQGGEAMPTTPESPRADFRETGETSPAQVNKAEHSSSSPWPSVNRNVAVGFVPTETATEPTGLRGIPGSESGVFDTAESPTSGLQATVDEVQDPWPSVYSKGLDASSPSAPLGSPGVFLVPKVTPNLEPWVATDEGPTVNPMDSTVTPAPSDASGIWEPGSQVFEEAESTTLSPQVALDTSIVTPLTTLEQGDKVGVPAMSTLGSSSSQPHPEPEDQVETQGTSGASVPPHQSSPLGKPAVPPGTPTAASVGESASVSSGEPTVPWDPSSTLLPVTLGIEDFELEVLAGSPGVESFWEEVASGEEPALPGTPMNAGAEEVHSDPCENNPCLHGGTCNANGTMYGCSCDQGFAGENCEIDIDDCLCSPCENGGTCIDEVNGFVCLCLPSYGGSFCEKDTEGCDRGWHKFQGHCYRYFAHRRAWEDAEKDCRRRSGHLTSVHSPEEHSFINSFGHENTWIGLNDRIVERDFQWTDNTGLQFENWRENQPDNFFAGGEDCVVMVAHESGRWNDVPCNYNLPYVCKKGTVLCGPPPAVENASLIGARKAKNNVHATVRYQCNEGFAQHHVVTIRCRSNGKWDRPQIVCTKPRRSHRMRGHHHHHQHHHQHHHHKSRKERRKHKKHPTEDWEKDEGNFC
Chain of wLAT-1A (Homo sapiens), Q01650 (Q01650 whole entry): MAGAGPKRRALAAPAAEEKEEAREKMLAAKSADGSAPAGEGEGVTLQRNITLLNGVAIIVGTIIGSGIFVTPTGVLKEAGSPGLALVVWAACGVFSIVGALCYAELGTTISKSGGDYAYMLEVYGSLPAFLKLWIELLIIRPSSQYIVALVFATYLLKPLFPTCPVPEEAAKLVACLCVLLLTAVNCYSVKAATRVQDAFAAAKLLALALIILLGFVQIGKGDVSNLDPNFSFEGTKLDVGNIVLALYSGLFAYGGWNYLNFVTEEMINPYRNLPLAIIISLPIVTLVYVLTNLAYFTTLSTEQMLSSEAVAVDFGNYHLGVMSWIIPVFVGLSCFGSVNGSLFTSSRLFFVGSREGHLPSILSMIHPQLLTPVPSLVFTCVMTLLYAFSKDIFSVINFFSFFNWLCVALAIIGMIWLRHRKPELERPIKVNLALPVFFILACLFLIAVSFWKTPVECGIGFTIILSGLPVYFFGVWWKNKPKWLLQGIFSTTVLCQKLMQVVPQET
Chain of Avaren (Actinomycete K97) (chain, as listed by the source): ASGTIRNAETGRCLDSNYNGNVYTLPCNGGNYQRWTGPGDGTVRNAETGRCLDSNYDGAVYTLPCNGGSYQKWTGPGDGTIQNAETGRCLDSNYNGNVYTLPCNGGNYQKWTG
Chain of 6RG (Lolium perenne), B9U140 (B9U140 entry or part of it): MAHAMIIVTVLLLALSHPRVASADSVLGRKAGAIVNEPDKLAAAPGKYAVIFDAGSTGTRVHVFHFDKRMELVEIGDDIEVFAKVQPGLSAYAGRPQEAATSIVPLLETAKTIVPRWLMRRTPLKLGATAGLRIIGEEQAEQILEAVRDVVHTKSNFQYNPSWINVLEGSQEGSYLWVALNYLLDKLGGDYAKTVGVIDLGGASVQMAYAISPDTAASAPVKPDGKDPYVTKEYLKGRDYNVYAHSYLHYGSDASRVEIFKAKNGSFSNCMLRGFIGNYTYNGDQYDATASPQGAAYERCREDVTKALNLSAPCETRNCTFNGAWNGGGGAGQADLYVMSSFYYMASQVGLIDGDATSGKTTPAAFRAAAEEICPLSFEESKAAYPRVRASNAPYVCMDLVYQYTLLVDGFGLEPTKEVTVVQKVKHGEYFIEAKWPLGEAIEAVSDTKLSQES

Substance: 6RG (Lolium perenne), B9U140
- glycan array binding signal (z-score) [1]: -0.075

Substance: Siglec-8 (Homo sapiens), Q9NYZ4
- glycan array binding signal (z-score) ([1]; mutation: R125K): -0.376
- glycan array binding signal (z-score) [2]: -0.3

Substance: wLAT-1A (Homo sapiens), Q01650
- glycan array binding signal (z-score) [3]: 0.692

Substance: PILRb (Mus musculus), Q2YSF2
- glycan array binding signal (z-score) [4]: 11.4
- glycan array binding signal (z-score) [5]: 2.67
- glycan array binding signal (z-score) [6]: -0.477

Substance: Aggrecan (Rattus norvegicus), NP_071526
- glycan array binding signal (z-score) [5]: 0.401
- glycan array binding signal (z-score) [7]: 17.3

Substance: MpAFP RI GFP (Marinomonas primoryensis)
- glycan array binding signal (z-score) [8]: -0.389

Substance: Neurocan (Homo sapiens), O14594
- glycan array binding signal (z-score) [8]: -0.021

Substance: Avaren (Actinomycete K97)
- glycan array binding signal (z-score) [9]: -0.123

Substance: 6RG (Lolium perenne)
- glycan array binding signal (z-score) [9]: -0.148
- glycan array binding signal (z-score) [6]: -0.247

Substance: CHI3L1 (Homo sapiens), P36222
- glycan array binding signal (z-score) [7]: 0.059
- glycan array binding signal (z-score) [10]: -0.082

— the supplement of paper PMC8728848
